The values that follow come from PubChem BioAssay.

The structures appear in SMILES notation. A number with no mark means an inactive call. For some of these results: Measured potencies and affinities stand elsewhere. Active and inactive are the calls of the source. Unless noted, how the calls were made is not given here.

The nature of experiment [1]: antimalarial activity against Dd2 strain (AID 2302;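 active means growth inhibition above 50% at the single 2 µM test dose, taken to imply half-maximal potency below 2 µM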;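 further: 0% = DMSO untreated growth and 100% = chloroquine plus artemisinin killed control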). The settings on record: P. falciparum Dd2 in RBCs, LDH growth readout, 72 h; at 2 µM; hits give high values.
Experiment [2] in a line: human hepatoma cell viability loss – ATP luminescence, cytotoxicity control for P. falciparum antimalarial project, primary screen (AID 2303;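 active means inhibition above 50%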;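 further: 0% = DMSO wells and 100% = digitonin-killed cells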). The settings on record: HepG2 viability, 24-48 h, at 10 µM, hits give high values.
For experiment [3], the target named is L-lactate dehydrogenase (Plasmodium falciparum (isolate CDC / Honduras)) (UniProt Q27743). Briefly: PfLDH activity inhibition – cell lysate, 3D7 strain, counter-screen for P. falciparum growth inhibition project (AID 2304).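 Further: 0% = vehicle and 100% = reference inhibitor.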 To be noted: P. falciparum 3D7 crude extract, LDH APAD/NBT absorbance; at 2 µM; hits give high values.
A short description of experiment [4]: inhibition of 3D7 malaria parasite growth – strain 3D7 (AID 2306).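 Further: 0% = DMSO wells and 100% = chloroquine plus artemisinin control wells.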 To be noted: P. falciparum 3D7 erythrocytic growth, LDH absorbance, 72 h; at 2 µM; hits give high values.
Experiment [5] concerns the target Calcium-dependent protein kinase 1 (Plasmodium falciparum (isolate 3D7)) (UniProt P62344). Put plainly: PfCDPK1 kinase inhibitors, biochemical, TCAMS library (AID 1159585; cut-off not given, nearly all actives have IC50 up to about 0.98 µM;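 further: inhibitors leave more ATP so luminescence rises with inhibition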). To be noted: recombinant PfCDPK1, Kinase-Glo ATP depletion luminescence. (Kinase-Glo measures the ATP left after a reaction by luminescence.)
Experiment [6] has as its target Plasmodium falciparum protein kinase 6 (PK6, PF3D7_1337100) (UniProt Q8IDW1). Briefly: PfPK6 kinase inhibitors, biochemical, TCAMS library (AID 1159586). To be noted: recombinant PfPK6, Kinase-Glo ATP depletion luminescence.
Experiment [7] addresses Protein kinase 7 (PK7), Plasmodium falciparum 3D7 (PF3D7_0213400) (UniProt Q7YTF7). Briefly: inhibition of Plasmodium PK7 catalytic activity – biochemical, TCAMS antimalarial set, Kinase-Glo luminescence (AID 1159587). To be noted: recombinant PfPK7, Kinase-Glo ATP depletion luminescence.
Experiment [8] deals with Calcium-dependent protein kinase 4 (Plasmodium falciparum (isolate 3D7)) (UniProt Q8IBS5). Briefly: PfCDPK4 kinase inhibitors, biochemical, TCAMS library (AID 1159588; cut-off not given, nearly all actives have IC50 up to about 0.91 µM). The settings on record: recombinant PfCDPK4, Kinase-Glo ATP depletion luminescence.
Sequence of Calcium-dependent protein kinase 4 (Plasmodium falciparum (isolate 3D7)) (Q8IBS5 whole entry, looked up): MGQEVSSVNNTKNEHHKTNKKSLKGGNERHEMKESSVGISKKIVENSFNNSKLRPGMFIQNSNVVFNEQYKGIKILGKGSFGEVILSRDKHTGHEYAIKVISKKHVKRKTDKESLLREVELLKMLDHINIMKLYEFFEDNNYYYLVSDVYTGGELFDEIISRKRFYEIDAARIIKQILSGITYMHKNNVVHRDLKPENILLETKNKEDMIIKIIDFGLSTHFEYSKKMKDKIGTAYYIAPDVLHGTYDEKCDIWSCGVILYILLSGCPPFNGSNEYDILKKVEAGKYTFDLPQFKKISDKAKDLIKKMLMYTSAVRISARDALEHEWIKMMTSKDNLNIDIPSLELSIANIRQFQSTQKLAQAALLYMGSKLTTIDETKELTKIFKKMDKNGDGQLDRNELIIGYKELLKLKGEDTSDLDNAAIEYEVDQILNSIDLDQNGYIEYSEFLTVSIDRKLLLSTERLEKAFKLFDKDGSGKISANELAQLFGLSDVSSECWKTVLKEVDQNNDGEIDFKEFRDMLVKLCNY

Sequence of Protein kinase 7 (PK7), Plasmodium falciparum 3D7 (PF3D7_0213400) (Q7YTF7 1-343): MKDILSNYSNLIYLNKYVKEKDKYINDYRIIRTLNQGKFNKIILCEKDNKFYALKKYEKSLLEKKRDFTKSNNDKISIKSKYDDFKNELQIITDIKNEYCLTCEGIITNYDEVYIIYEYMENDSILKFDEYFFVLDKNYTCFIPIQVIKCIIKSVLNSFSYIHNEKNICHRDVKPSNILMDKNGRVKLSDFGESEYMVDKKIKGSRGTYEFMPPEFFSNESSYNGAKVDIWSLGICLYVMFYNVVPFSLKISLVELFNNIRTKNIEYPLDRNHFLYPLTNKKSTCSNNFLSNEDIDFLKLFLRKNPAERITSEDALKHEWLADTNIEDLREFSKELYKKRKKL
Sequence of L-lactate dehydrogenase (Plasmodium falciparum (isolate CDC / Honduras)) (Q27743 whole entry, looked up): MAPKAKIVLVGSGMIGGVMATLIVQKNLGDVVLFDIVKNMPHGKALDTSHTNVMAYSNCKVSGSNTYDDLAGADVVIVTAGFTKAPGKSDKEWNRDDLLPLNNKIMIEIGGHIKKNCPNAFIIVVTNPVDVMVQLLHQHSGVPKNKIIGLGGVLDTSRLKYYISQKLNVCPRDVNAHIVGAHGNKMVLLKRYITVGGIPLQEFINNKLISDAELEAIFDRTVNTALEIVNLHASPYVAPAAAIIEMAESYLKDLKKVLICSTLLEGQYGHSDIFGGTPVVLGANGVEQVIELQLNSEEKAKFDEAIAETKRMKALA
Sequence of Calcium-dependent protein kinase 1 (Plasmodium falciparum (isolate 3D7)) (P62344 whole entry, looked up): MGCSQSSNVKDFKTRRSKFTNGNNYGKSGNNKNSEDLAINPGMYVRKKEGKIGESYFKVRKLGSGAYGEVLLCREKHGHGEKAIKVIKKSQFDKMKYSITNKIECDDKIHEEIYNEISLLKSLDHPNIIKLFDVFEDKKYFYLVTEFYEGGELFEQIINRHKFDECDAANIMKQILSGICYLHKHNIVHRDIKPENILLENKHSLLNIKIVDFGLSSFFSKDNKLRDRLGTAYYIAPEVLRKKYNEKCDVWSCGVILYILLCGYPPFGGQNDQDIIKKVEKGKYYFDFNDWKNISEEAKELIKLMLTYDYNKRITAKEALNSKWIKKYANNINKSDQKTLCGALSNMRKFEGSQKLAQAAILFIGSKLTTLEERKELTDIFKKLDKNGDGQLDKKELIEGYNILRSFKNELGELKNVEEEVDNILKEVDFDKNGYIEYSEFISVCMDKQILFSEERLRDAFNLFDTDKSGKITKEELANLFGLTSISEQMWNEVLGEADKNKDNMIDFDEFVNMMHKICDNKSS
Sequence of Plasmodium falciparum protein kinase 6 (PK6, PF3D7_1337100) (Q8IDW1 1-305): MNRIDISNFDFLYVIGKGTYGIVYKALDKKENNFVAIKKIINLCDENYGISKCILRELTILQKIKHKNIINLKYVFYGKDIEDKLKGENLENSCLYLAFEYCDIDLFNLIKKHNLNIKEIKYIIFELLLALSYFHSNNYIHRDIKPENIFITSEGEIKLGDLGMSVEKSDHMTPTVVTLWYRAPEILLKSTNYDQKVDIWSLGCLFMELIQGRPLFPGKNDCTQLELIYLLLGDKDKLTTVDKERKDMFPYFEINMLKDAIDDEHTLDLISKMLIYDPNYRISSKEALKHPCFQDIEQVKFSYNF

For orientation: inhibition means the change of the read-out against control, counted positive when it falls. Turning to `O=C(Nc1ccc(S(=O)(=O)N2CCCCCC2)cc1)c1cc(-c2ccccc2O)n[nH]1`, the growth inhibition was 76% (active) in experiment [1] and 100% (active) in experiment [4]. Besides, the inhibition in experiment [2] is 16%; in experiment [3], 6%. In addition, the outcome in experiment [5], in experiment [6], in experiment [7] and in experiment [8] was inactive.

`CCc1ccc(NC(=O)N(CCCN2CCN(C)CC2)Cc2csc(-c3ccc(CNCc4ccccc4)cc3)n2)cc1`: the growth inhibition in experiment [1] is 80% (active); in experiment [4], 99% (active). For the same molecule, the figures for the inhibition in experiment [2] and in experiment [3] were 17% and -1%, respectively. Besides, the result in experiment [5], in experiment [6], in experiment [7] and in experiment [8] was inactive.

Take `O=C(Cc1ccc(NC(=O)c2ccc(O)c(-c3ccc(Cl)c(Cl)c3)c2)cc1)NCc1cccc(C(F)(F)F)c1`: the figures for the growth inhibition in experiment [1] and in experiment [4] were 28% and 95% (active), respectively. For the same molecule, the inhibition is -7% in experiment [2] and 0% in experiment [3]. Besides, the result in experiment [5], in experiment [6], in experiment [7] and in experiment [8] was inactive.

`CC1=C(C(=O)OCCOCc2ccccc2)C(c2ccccc2C(F)(F)F)C(C(=O)OCCOCc2ccccc2)=C(C)N1`: the growth inhibition is 87% (active) in experiment [1] and 89% (active) in experiment [4]. In addition, the inhibition in experiment [2] was -7%; in experiment [3], 3%. In addition, the result in experiment [5], in experiment [6], in experiment [7] and in experiment [8] was inactive.

In the case of `Cc1cc2nc(-c3ccc(C(=O)NCc4cccc(F)c4)cc3)[nH]c2cc1C`, the growth inhibition in experiment [1] is 6%; in experiment [4], 91% (active). The inhibition in experiment [2] and in experiment [3] was -5% throughout. Also, the result in experiment [5], in experiment [6], in experiment [7] and in experiment [8] was inactive.

In the case of `Cc1cccc2[nH]c(-c3cccc(-c4cccc(NC(=O)c5cncn5C)c4)c3)nc12`, the figures for the growth inhibition in experiment [1] and in experiment [4] were 91% (active) and 103% (active), respectively. Further, the inhibition in experiment [2] was -1%; in experiment [3] it was 0%. Besides, the outcome in experiment [5], in experiment [6], in experiment [7] and in experiment [8] was inactive.

`Cc1cc(C(=O)NC2CCN(Cc3ccccc3)CC2)ccc1-c1nc2cc(Cl)c(Cl)cc2[nH]1`: the growth inhibition in experiment [1] is 32%; in experiment [4], 96% (active). Besides, the inhibition in experiment [2] is 7%; in experiment [3] it was 0%. The result in experiment [5], in experiment [6], in experiment [7] and in experiment [8] was inactive.

Regarding `COc1ccc(Nc2nccc(N3CCC(NC(=O)Nc4ccc5c(c4)OCO5)C3)n2)cc1` (stereo not given), the values for the growth inhibition in experiment [1] and in experiment [4] were 57% (active) and 98% (active), respectively. The inhibition in experiment [2] was 27%; in experiment [3] it was -2%. Besides, the outcome in experiment [5], in experiment [6], in experiment [7] and in experiment [8] was inactive.

Regarding `CC(C)N1CCN(c2ccc(OCCCCN3CCN(c4cccc(Cl)c4Cl)CC3)cc2Cl)CC1`, the values for the growth inhibition in experiment [1] and in experiment [4] were 34% and 89% (active), respectively. Besides, the values for the inhibition in experiment [2] and in experiment [3] were 63% (active) and -1%, respectively. Also, the outcome in experiment [5], in experiment [6], in experiment [7] and in experiment [8] was inactive.

Regarding `CSC1=NC(=Nc2c(C)cccc2C)C2(CCC(C(C)(C)C)CC2)N1c1ccc(O)cc1` (stereo not given), the growth inhibition was 93% (active) in experiment [1] and 97% (active) in experiment [4]. Besides, the inhibition in experiment [2] is 5%; in experiment [3], 1%. Further, the outcome in experiment [5], in experiment [6], in experiment [7] and in experiment [8] was inactive.

Turning to `O=C(Nc1cccc(CN2CCN(C(=O)c3cccc(Cl)c3)CC2)c1)c1ccco1`, the values for the growth inhibition in experiment [1] and in experiment [4] were 94% (active) and 96% (active), respectively. The values for the inhibition in experiment [2] and in experiment [3] were 7% and 2%, respectively. Moreover, the result in experiment [5], in experiment [6], in experiment [7] and in experiment [8] was inactive.

As for `COc1ccc(CN2CCC(N3CCc4cc(NC(=O)c5cc(C)on5)ccc43)C2)cc1Cl` (stereo not given), the growth inhibition in experiment [1] was 91% (active); in experiment [4], 94% (active). Further, the inhibition was 15% in experiment [2] and 2% in experiment [3]. Also, the result in experiment [5], in experiment [6], in experiment [7] and in experiment [8] was inactive.

For `Cc1ccc(C)c(C2CCN(CCCCNC(=O)c3ccc(NC(=O)c4ccc(Cl)cc4)cc3)CC2)c1`, the growth inhibition in experiment [1] was 13%; in experiment [4] it was 94% (active). Further, the inhibition in experiment [2] was 15%; in experiment [3], 7%. The outcome in experiment [5], in experiment [6], in experiment [7] and in experiment [8] was inactive.

Regarding `CC(C)(C)C(=O)Nc1ccc(C(=O)Nc2cccc(-c3nc4ccccc4[nH]3)c2)cc1`, the growth inhibition in experiment [1] is 62% (active); in experiment [4], 96% (active). For the same molecule, the inhibition in experiment [2] is 56% (active); in experiment [3], 1%. The outcome in experiment [5], in experiment [6], in experiment [7] and in experiment [8] was inactive.

As to `Cc1nc2c(c(C)nn2C(C)(C)C)c(C)c1CCC(=O)Nc1ccc(CN2CCCC2)cc1`, the figures for the growth inhibition in experiment [1] and in experiment [4] were 5% and 89% (active), respectively. Besides, the inhibition in experiment [2] is 1%; in experiment [3], 0%. The outcome in experiment [5], in experiment [6], in experiment [7] and in experiment [8] was inactive.

For `Cc1cccc2[nH]c(-c3cccc(-c4cccc(CNC(C)C)c4)c3)nc12`, the growth inhibition was 98% (active) in experiment [1] and 102% (active) in experiment [4]. The figures for the inhibition in experiment [2] and in experiment [3] were 29% and -4%, respectively. Also, the result in experiment [5], in experiment [6], in experiment [7] and in experiment [8] was inactive.

For `COc1ccc2nccc([C@@H](O)CN3CCC(NCCOc4cccc(C(F)(F)F)c4)CC3)c2c1`, the growth inhibition in experiment [1] is 74% (active); in experiment [4], 102% (active). Moreover, the inhibition was 16% in experiment [2] and 3% in experiment [3]. The result in experiment [5], in experiment [6], in experiment [7] and in experiment [8] was inactive.

Regarding `CCCCCCn1c(Sc2ccc(C#N)c([N+](=O)[O-])c2)nnc1-c1cccs1`, the growth inhibition in experiment [1] is 60% (active); in experiment [4] it was 97% (active). Further, the inhibition was 26% in experiment [2] and -4% in experiment [3]. In addition, the result in experiment [5], in experiment [6], in experiment [7] and in experiment [8] was inactive.

With `CC(CN(C)C)C(=O)Nc1cccc(-c2ccc(-c3nc4ccc(C(F)(F)F)cc4[nH]3)cc2)c1` (stereo not given), the growth inhibition in experiment [1] is 97% (active); in experiment [4], 99% (active). The inhibition is 26% in experiment [2] and -2% in experiment [3]. The outcome in experiment [5], in experiment [6], in experiment [7] and in experiment [8] was inactive.

As to `O=[N+]([O-])c1cccc(C=NNc2ccnc3cc(F)ccc23)c1`, the growth inhibition in experiment [1] and in experiment [4] was 100% (active) in each case. The inhibition was 4% in experiment [2] and -1% in experiment [3]. In addition, the outcome in experiment [5], in experiment [6], in experiment [7] and in experiment [8] was inactive.
